The values that follow come from PubChem BioAssay (NCI).

SMILES strings stand for the structures. Compounds without any hit were thinned out: in the full panel of roughly 83,000, 20% have a hit.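 Values shown are percent growth following 48 h exposure of cells in 96-well plates to a single concentration of compound; below 10 was considered active.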 A number with no mark means an inactive call. Calls of active or inactive are those of the source.

Some test systems named below: HT29 colon; SNB-75 CNS; SNB-19 CNS; U251 CNS; PC-3 prostate; SK-MEL-5 melanoma; UACC-62 melanoma; LOX IMVI melanoma; SK-MEL-28 melanoma; SK-MEL-2 melanoma.
Common to all, as to test: NCI-60 one-dose screen, 48 h (100 = growth as untreated, 0 = no growth, -100 = all killed)
What all share (settings): 10 µM unless noted

For `COc1cc(-c2nc3ccc(-c4nnc(SCC(=O)Nc5ccc(C(C)=O)cc5)o4)cc3[nH]2)cc(OC)c1OC`, the growth was 108% in the experiment on HT29 colon; 96.6% with SNB-75 CNS; 100% in the experiment on SNB-19 CNS; 103% in the experiment with U251 CNS; 93.3% in the experiment with PC-3 prostate; 102% in the experiment with SK-MEL-5 melanoma. Also, the growth in the experiment with UACC-62 melanoma was 93.2%; in the experiment on LOX IMVI melanoma it was 108%; in the experiment on SK-MEL-28 melanoma, 103%; in the experiment on SK-MEL-2 melanoma, 115%.

Turning to `COc1ccccc1/C=C/C=N/NC1=NC2C(S1)N(C)C(=O)N2C` (stereo not given), the growth was 6.54% (active) with HT29 colon; 18.5% with SNB-75 CNS; 29.1% with SNB-19 CNS; 25.1% with U251 CNS; 30.2% with PC-3 prostate; 33.8% in the experiment with SK-MEL-5 melanoma. Moreover, the growth in the experiment on UACC-62 melanoma is 46.7%; in the experiment with LOX IMVI melanoma, 35.3%; in the experiment on SK-MEL-28 melanoma, 56%; in the experiment on SK-MEL-2 melanoma, 23.9%.

In the case of `CN1CCN(Cc2ccc(NC(=O)c3cncc(C#Cc4cnc5ccc(N6CCSCC6)nn45)c3)cc2C(F)(F)F)CC1`, the growth is -50.1% (active) in the experiment with HT29 colon; -67.4% (active) in the experiment on SNB-75 CNS; -12.6% (active) in the experiment on SNB-19 CNS; -91.6% (active) with U251 CNS; 1.39% (active) with PC-3 prostate; 7.81% (active) in the experiment on SK-MEL-5 melanoma. Also, the growth with UACC-62 melanoma is -30.5% (active); with LOX IMVI melanoma, -89.8% (active); in the experiment on SK-MEL-28 melanoma it was -48.1% (active); in the experiment on SK-MEL-2 melanoma it was -89.1% (active).

`CNC(=O)c1cc(-c2ccc(NC(=O)Nc3ccc(N4CCN(C)CC4)c(C(F)(F)F)c3)cc2)nc2cccnc12`: the growth in the experiment with HT29 colon is -89.3% (active); in the experiment on SNB-75 CNS it was -83.1% (active); in the experiment on SNB-19 CNS, -79.4% (active); in the experiment with U251 CNS, -94.2% (active); with PC-3 prostate, -90.6% (active); in the experiment with SK-MEL-5 melanoma, -96.6% (active). The growth was -83.8% (active) in the experiment with UACC-62 melanoma, -92.5% (active) in the experiment on LOX IMVI melanoma, -92.2% (active) in the experiment with SK-MEL-28 melanoma and -80.7% (active) in the experiment with SK-MEL-2 melanoma.

With `O=C(CN1C(=O)/C(=C/c2ccccc2)SC1=S)N1CCOCC1`, the growth was 112% in the experiment with HT29 colon; 98.9% in the experiment on SNB-75 CNS; 99% with SNB-19 CNS; 102% in the experiment on U251 CNS; 108% with PC-3 prostate; 97% in the experiment with SK-MEL-5 melanoma. Besides, the growth is 93.4% in the experiment with UACC-62 melanoma, -34.9% (active) in the experiment on LOX IMVI melanoma, 96.5% in the experiment on SK-MEL-28 melanoma and 125% in the experiment on SK-MEL-2 melanoma.

In the case of `N#Cc1c(-c2ccc(F)cc2)nc2c(C#N)c(Nc3ccccc3)nn2c1N`, the growth in the experiment on HT29 colon is 102%; in the experiment with SNB-75 CNS, 101%; with SNB-19 CNS it was 96.3%; in the experiment on U251 CNS, 104%; in the experiment with PC-3 prostate it was 96.7%; with SK-MEL-5 melanoma, 99.2%. Besides, the growth was 99.8% with UACC-62 melanoma, 99.8% with LOX IMVI melanoma, 102% in the experiment with SK-MEL-28 melanoma and 105% in the experiment on SK-MEL-2 melanoma.

Consider `Cc1ccc(/C=C/c2nn3c(-c4ccco4)nnc3s2)cc1C`, for which the growth in the experiment on HT29 colon was 109%; in the experiment on SNB-75 CNS it was 96.5%; in the experiment with SNB-19 CNS, 94.9%; in the experiment on U251 CNS, 95.7%; in the experiment with PC-3 prostate, 89.9%; in the experiment with SK-MEL-5 melanoma, 103%. The growth was 94.8% in the experiment on UACC-62 melanoma, 89.3% with LOX IMVI melanoma, 104% in the experiment on SK-MEL-28 melanoma and 128% in the experiment on SK-MEL-2 melanoma.

With `CS(=O)(=O)c1ccc(-c2nc3ccccn3c2/C=N/Nc2nc(-c3ccc(Br)cc3)cs2)cc1`, the growth was 114% with HT29 colon; 114% in the experiment on SNB-75 CNS; 103% in the experiment with SNB-19 CNS; 107% in the experiment with U251 CNS; 100% with PC-3 prostate; 96.5% in the experiment on SK-MEL-5 melanoma. In addition, the growth in the experiment with UACC-62 melanoma is 102%; in the experiment with LOX IMVI melanoma, 112%; with SK-MEL-28 melanoma, 103%; in the experiment on SK-MEL-2 melanoma, 113%.

Regarding `COc1cccc(N2CCN(c3ncnc4c3[nH]c3ccc(F)cc34)C[C@@H]2C)c1`, the growth in the experiment with HT29 colon was 5.69% (active); in the experiment with SNB-75 CNS it was -59% (active); with SNB-19 CNS, -12% (active); in the experiment on U251 CNS, -31.5% (active); in the experiment on PC-3 prostate, -42.3% (active); with SK-MEL-5 melanoma, -90.9% (active). Further, the growth in the experiment on UACC-62 melanoma is -70.8% (active); with LOX IMVI melanoma, 0.646% (active); with SK-MEL-28 melanoma, -26.8% (active); in the experiment with SK-MEL-2 melanoma, -94.9% (active).

Consider `CCCSc1nc(Nc2ccc(/C(C)=N\NC(N)=S)cc2)c(C#N)c(-c2ccc(OC)cc2)n1`, for which the growth in the experiment with HT29 colon is 87.7%; in the experiment on SNB-75 CNS, 56%; with SNB-19 CNS, 39.7%; in the experiment with U251 CNS it was 17.1%; in the experiment on PC-3 prostate, 99.8%; in the experiment with SK-MEL-5 melanoma, 58.2%. Also, the growth is 87.7% with UACC-62 melanoma, 68% in the experiment on LOX IMVI melanoma, 79.8% in the experiment on SK-MEL-28 melanoma and 89.7% in the experiment on SK-MEL-2 melanoma.

Consider `CN(C)CCCOc1c2ccc(Cl)cc2nc2c1oc1ccc(Cl)cc12`, for which the growth was -77.6% (active) in the experiment on HT29 colon; 18.3% with SNB-75 CNS; 24.5% with SNB-19 CNS; -66% (active) with U251 CNS; 23.2% with PC-3 prostate; -19.3% (active) in the experiment with SK-MEL-5 melanoma. The growth with UACC-62 melanoma is -68.1% (active); with LOX IMVI melanoma, -77.2% (active); in the experiment with SK-MEL-28 melanoma it was 4.58% (active); with SK-MEL-2 melanoma, 58.5%.

`O=C(c1ccc(Cl)cc1)C1[C@H](c2ccc(Cl)cc2)[C@@H](c2ccccc2)NC12C(=O)Nc1ccc(Br)cc12` (stereo not given in full): the growth was 0.232% (active) in the experiment with HT29 colon; 43.9% in the experiment on SNB-75 CNS; 60.5% in the experiment on SNB-19 CNS; 28.3% with U251 CNS; 12.8% with PC-3 prostate; 54.8% with SK-MEL-5 melanoma. Moreover, the growth in the experiment on UACC-62 melanoma was 37.4%; with LOX IMVI melanoma, 15.3%; in the experiment on SK-MEL-28 melanoma, 67.3%; in the experiment on SK-MEL-2 melanoma, 38.7%.

Take `N/C(=N\c1nc2c(Br)cccc2s1)C(Br)Br`: the growth with HT29 colon was -11.3% (active); in the experiment with SNB-75 CNS it was -0.636% (active); in the experiment on SNB-19 CNS, 27.7%; with U251 CNS, -28.2% (active); in the experiment with PC-3 prostate, 13.5%; with SK-MEL-5 melanoma, 68.3%. The growth in the experiment on UACC-62 melanoma is -5.13% (active); in the experiment with LOX IMVI melanoma, -84.9% (active); in the experiment on SK-MEL-28 melanoma, -5.02% (active); with SK-MEL-2 melanoma, -42.1% (active).

For `C/C(=N/NC(N)=S)c1ccc(Nc2nc(SCC(C)C)nc(-c3ccc(F)cc3)c2C#N)cc1`, the growth in the experiment on HT29 colon was 15%; with SNB-75 CNS it was 80.6%; with SNB-19 CNS, 15.4%; with U251 CNS, -39.6% (active); in the experiment on PC-3 prostate, -14.5% (active); in the experiment on SK-MEL-5 melanoma it was 37.3%. In addition, the growth is -18.4% (active) in the experiment on UACC-62 melanoma, -20% (active) with LOX IMVI melanoma, -9.66% (active) in the experiment with SK-MEL-28 melanoma and 11.1% in the experiment with SK-MEL-2 melanoma.
